Records with an inconclusive call do not appear. A call without a number means that no potency is given here. Activity calls are given as the source filed them. Calls come from the whole dose curve; as a rule, active = well fitted curve in the direction sought with a large enough effect; inconclusive = small, poorly fitted or top-dose-only effect, or another doubt; inactive = no such curve, though single readings can be large; an effect the other way counts as inactive or inconclusive.
Assay: Cell Viability - LYMP2-001 (AID 921);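 note: cells exposed to compound for 24 h at 37 °C; nearly all actives have a fitted effect of over 70% in size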; note: potency is the fitted concentration of half-maximal effect
Conditions: LYMP2-001 lymphoblastoid cell viability; series mostly up to 92.2 µM
Method in brief: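 Human lymphoblastoid LYMP2-001 cells, 2500 per well, in complete medium, treated 24 h at 37 C. Viability from cellular ATP by CellTiter-Glo luminescence; AC50 from Hill-equation fits of qHTS concentration-response.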

Row | Structure (SMILES) | Potency
1 | Nc1cnn([C@@H]2O[C@H](CO)[C@@H](O)[C@H]2O)c(=O)n1 | inactive
2 | CCCCCCCCOc1ccc(C(=O)O)cc1 | inactive
3 | Oc1c(Cl)cc(Cl)c(Cl)c1Cl | inactive
4 | CC(C)OCC1CO1 (stereo not drawn) | inactive
5 | C/C(Cl)=C/CCl | inactive
6 | CCCCNCC | inactive
7 | O=c1[nH]ncc2ccccc12 | inactive
8 | c1ccc(COCc2ccccc2)cc1 | inactive
9 | O=[N+]([O-])c1cccc(I)c1 | inactive
10 | c1ccc2c(c1)ccc1ccccc12 | inactive
11 | Nc1ccc(N=Nc2ccccc2)c(N)c1 | inactive
12 | Cc1ccc(C(=O)O)cc1[N+](=O)[O-] | inactive
13 | COc1ccc([N+](=O)[O-])cc1N | inactive
14 | OCC(CO)(CBr)CBr | inactive
15 | Nc1cc(C(=O)O)c(O)c(S(=O)(=O)O)c1 | inactive
16 | Oc1ccc2c(c1)OCO2 | inactive
17 | c1ccncc1 | inactive
18 | CC(=O)OC1CC(C)OC(C)O1 (stereo not drawn) | inactive

Row | Structure (SMILES) | Potency
19 | O=C(OCc1ccccc1)c1ccccc1O | inactive
20 | C/C=C/C=C/C=O | 39.8 µM (active)
21 | CCN(CC)c1ccc2c(C)cc(=O)oc2c1 | inactive
22 | c1c[nH]cn1 | inactive
23 | c1ccc(SCCSc2ccccc2)cc1 | inactive
24 | O=C(O)/C=C/c1ccc(/C=C/C(=O)O)cc1 | inactive
25 | CCCCOC(=O)COc1ccc(Cl)cc1Cl | inactive
26 | CC(=O)OC(C(=O)c1ccccc1)c1ccccc1 (stereo not drawn) | inactive
27 | CCCCCCN | inactive
28 | CC(=O)Nc1cccc(C)c1 | inactive
29 | CCC(Cl)CC(Cl)C(Cl)C(Cl)C(Cl)C(C)Cl (stereo not drawn) | inactive
30 | COc1ccc(C)cc1N | inactive
31 | CCc1ccc(C(c2ccc(CC)cc2)C(Cl)Cl)cc1 | inactive
32 | C=CC1CO1 (stereo not drawn) | inactive
33 | COc1cc(-c2ccc(N=C=O)c(OC)c2)ccc1N=C=O | inactive
34 | CCOC(=O)C1OC1c1ccccc1 (stereo not drawn) | inactive
35 | COc1ccc(C(=O)Nc2ccccc2)cc1[N+](=O)[O-] | inactive

Assay: MultiTox-Fluor Cytotoxicity Assay - LYMP1-001 - Dead Cells (AID 946);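 note: cells exposed to compound for 16 h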
Conditions: LYMP1-001 lymphoblastoid cells, dead-cell protease fluorescence; series mostly up to 92.2 µM
Method in brief: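 AC50 from Hill fit of concentration-response; data normalized to DMSO (basal) and 15 uM tetraoctylammonium bromide (100%). LYMP1-001 lymphoblastoid cells, 2500/well, 16 hr compound at 37 C; dead-cell protease fluorescence, Ex/Em 485/520.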

Row | Structure (SMILES) | Potency
36 | CCCCCCc1ccc(-c2ccc(C#N)cc2)cc1 | inactive
37 | CCCCCCCCOc1ccc(C(=O)O)cc1 | inactive
38 | Oc1c(Cl)cc(Cl)c(Cl)c1Cl | inactive
39 | CC(C)OCC1CO1 (stereo not drawn) | inactive
40 | CCCCNCC | inactive
41 | O=c1[nH]ncc2ccccc12 | inactive
42 | c1ccc(COCc2ccccc2)cc1 | inactive
43 | O=[N+]([O-])c1cccc(I)c1 | inactive
44 | Nc1ccc2c(c1)C(=O)c1ccccc1C2=O | inactive
45 | Nc1ccc(N=Nc2ccccc2)c(N)c1 | inactive
46 | Cc1ccc(C(=O)O)cc1[N+](=O)[O-] | inactive
47 | COc1ccc([N+](=O)[O-])cc1N | inactive
48 | OCC(CO)(CBr)CBr | inactive
49 | Nc1cc(C(=O)O)c(O)c(S(=O)(=O)O)c1 | inactive
50 | O=C(OCc1ccccc1)c1ccccc1O | inactive
51 | CCN(CC)c1ccc2c(C)cc(=O)oc2c1 | inactive
52 | c1ccc(SCCSc2ccccc2)cc1 | inactive
53 | O=C(O)/C=C/c1ccc(/C=C/C(=O)O)cc1 | inactive
54 | CC(=O)OC(C(=O)c1ccccc1)c1ccccc1 (stereo not drawn) | inactive
55 | CCCCCCN | inactive
56 | CC(=O)Nc1cccc(C)c1 | inactive
57 | CCC(Cl)CC(Cl)C(Cl)C(Cl)C(Cl)C(C)Cl (stereo not drawn) | inactive
58 | COc1ccc(C)cc1N | inactive
59 | C[C@@H]1CC2(OC(O)[C@]3(C)O[C@H]23)O[C@H]2C[C@@]3(C)[C@@H]4CC[C@H]5C(C)(C)C(O[C@@H]6OC[C@@H](O)[C@H](O)[C@H]6O)CC[C@@]56C[C@@]46CC[C@]3(C)[C@@H]12 (stereo partly drawn) | inactive
60 | C=CC1CO1 (stereo not drawn) | inactive
61 | COc1cc(-c2ccc(N=C=O)c(OC)c2)ccc1N=C=O | inactive
62 | CCOC(=O)C1OC1c1ccccc1 (stereo not drawn) | inactive
63 | COc1ccc(C(=O)Nc2ccccc2)cc1[N+](=O)[O-] | inactive

Source: PubChem BioAssay (NCATS)
